# In PubChem BioAssay:
# Inconclusive results are not listed. The source made the active and inactive calls.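 Rule for the calls, unless noted: active = binding below the plate cutoff, the plate median minus 3 SD, with a reading above zero; inconclusive = below the plate cutoff but reading exactly zero; inactive = the rest.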
# Experiments:
# [1] = rapamycin-like changes in RPL19A-GFP expression – cell-based, S. cerevisiae, multiplex flow cytometry, primary screen (AID 1862; in the data active = percent of DMSO control GFP below about 86%;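 note: lower values mimic rapamycin by blocking the RPL19A rise seen in DMSO cells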); conditions: S. cerevisiae RPL19A-GFP strain, flow cytometry fluorescence, 3 h; at 10 µM; stronger effect = lower value
# [2] = TOR pathway GLN3 branch reporter MEP2-GFP changes – S. cerevisiae, multiplex flow cytometry, primary screen (AID 1867;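 active = GFP response, as percent of the DMSO control, above the screen-wide mean plus 3 SD, about 139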;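 note: median GFP channel fluorescence of barcode-gated MEP2-GFP cells measured by flow cytometry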); conditions: S. cerevisiae MEP2-GFP strain, 3 h, at 10 µM, stronger effect = higher value, 100% means same as DMSO wells
# [3] = TOR pathway RTG branch CIT2 reporter changes – S. cerevisiae, GFP fusion, multiplex flow cytometry, primary screen (AID 1870;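 active = percent response above a set limit, the screen-wide mean plus 3 SD, cut at about 130% in these data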;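 note: barcoded CIT2-GFP strain pooled with four other GFP strains with rapamycin as positive control; median GFP fluorescence per well over plate mean of DMSO wells so 100% = DMSO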); conditions: S. cerevisiae CIT2-GFP expression, 3 h, at 10 µM, stronger effect = higher value
# [4] = TOR pathway LAP4-GFP level changes – S. cerevisiae, multiplex flow cytometry, primary screen (AID 1873;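 active = GFP signal, as percent of the solvent control, above the screen mean plus 3 SD, about 149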); conditions: S. cerevisiae LAP4-GFP expression, 3 h, at 10 µM, stronger effect = higher value
# [5] = yeast AGP1-GFP level changes, GLN3 branch – cell-based, multiplex flow cytometry, S. cerevisiae, primary screen (AID 1887;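 active = GFP signal above the screen-wide mean plus 3 SD, that is over about 124.5% of the solvent control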;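 note: AGP1-GFP fusion strain of S. cerevisiae within a five-strain barcoded multiplex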); conditions: 3 h, at 10 µM, stronger effect = higher value
# [6] = reduced mouse 2C T cell binding to pMHC/ICAM-1 vesicles – MLPCN validation set, flow cytometry, LFA-1/ICAM-1 modulator project, pilot screen (AID 2523;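 active = response below a set limit, under 55% cells CD8-positive and vesicle-bound, and CD8 cells' 90th-percentile brightness under 279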;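 for vesicle binding response: mean PE anti-B7-1 fluorescence of CD8+ cells relative to row control; 100% = QL9-loaded vesicles with DMSO vehicle in the same plate row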); conditions: 2C mouse CD8+ T cells, at 7 µM, stronger effect = lower value; double positive events: measured here: CD8+/vesicle+ event percentage
# [7] = target: Integrin beta-1 (Homo sapiens) + Integrin alpha-4 (Homo sapiens) (UniProt P13612+P05556); assay: alpha4beta1 integrin LIBS antibody binding reduction – U937 cells, HUTS-21 mAb, flow cytometry, validation set, VLA-4 allosteric modulator project, pilot screen (AID 2674;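 active = inhibition above 50%, about 3 SD of the validation set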;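 note: antibody binding induced by the VLA-4 ligand LDV present at three times its Kd; 0% = LDV ligand with antibody and no compound and 100% = antibody without LDV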); conditions: HUTS-21 LIBS mAb binding, at 6.7 µM, stronger effect = higher value, binding induced by LDV ligand
# [8] = calorie-restriction mimetic ROS inhibitors, yeast – validation compound set, pilot screen (AID 2706;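 active = superoxide response below 65% of plate, a cut near 3 SD across the whole screen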;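 note: yeast exposed to compound for one week at 30 degrees C before staining; 100% = mean of all compound wells on the same plate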); conditions: S. cerevisiae aging, superoxide DHE fluorescence; at 10 µM, stronger effect = lower value
# [9] = target: Beta-adrenergic receptor kinase 1 (Homo sapiens) (UniProt P25098); assay: GRK2 binders displacing RNA aptamer, biochemical, validation, human GRK2, bead flow cytometry (AID 488806;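 active = aptamer binding inhibition above 30%, about 3 SD of noise from non-fluorescent compounds; inactive = inhibition at or below 30%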); conditions: bead-bound GRK2, FAM-aptamer displacement, at 10 µM, stronger effect = higher value
# [10] = target: AP-2 complex subunit beta (Homo sapiens) (UniProt P63010); assay: beta-arrestin/AP2 interaction blockers – biochemical, validation set, GST-AP2 beads, flow cytometry, pilot screen (AID 504541;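 active = inhibition above 54%, about 3 SD of non-fluorescent compounds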;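 note: AP2 carries R879A mutation and is captured from E. coli lysate; bead-bound FITC arrestin peptide fluorescence measuring arrestin peptide binding to AP2; 0% = DMSO wells and 100% = excess unlabeled arrestin peptide control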); conditions: FITC arrestin peptide, at 10 µM, stronger effect = higher value, AP2 beta2 appendage fragment, R879A mutant
# [11] = cytosolic pH regulators acting via V-ATPase – S. cerevisiae, pHLuorin, HTS validation (AID 504600; in the data active = response above about 15%;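 note: plate controls were DMSO for no effect and reference compound for full effect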); conditions: V-ATPase proton transport, at 10 µM, stronger effect = higher value
# [12] = system: anti-desmoglein-3 scFv antibody binding to human DSG3; assay: blockers of pathogenic pemphigus antibody–desmoglein-3 binding – biochemical, validation compound set, bead-based, flow cytometry, pilot screen (AID 588368); conditions: Protein G beads, DSG3-Fc, scFv-GFP binding, at 10 µM, stronger effect = lower value;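 note: signal is the median channel fluorescence of bead-bound GFP antibody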
# [13] = Nile Red efflux blockade in pump-expressing yeast – validation compound set, multiplex, phenotypic, pilot screen (AID 588506;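 active = efflux inhibition above 0.42, the validation set average plus 4 SD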;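 note: Nile Red retained in cells so higher fluorescence means more efflux inhibition; 0 = negative control wells and 1 = enniatin B 25 µM full block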); conditions: S. cerevisiae pump-expressing triplex, Nile Red efflux flow cytometry; at 10 µM; stronger effect = higher value; the pumps come from Candida albicans
# [14] = target: ATP-binding cassette sub-family B member 6 (Homo sapiens) (UniProt Q9NP58); assay: blockers of ABCB6-driven porphyrin uptake – K562-ABCB6 cells, flow cytometry, validation set, pilot screen (AID 588550;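 active = inhibition above the screen-wide mean plus 3 SD, about 51%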;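 note: 0% = DMSO wells and 100% = benzethonium chloride 70 µM positive control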); conditions: K562-ABCB6 porphyrin accumulation, 1 h, at 10 µM, stronger effect = higher value
# [15] = AML differentiation inducers, ER-HoxA9 marrow cells – cell-based, GFP/MAC1 double positive, flow cytometry, validation set, primary screen (AID 588685;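 active = differentiation response of at least 50%, scaled between solvent and reference control, from cells with both markers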;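 note: compound exposure lasts four days before antibody staining and flow analysis; 0% = DMSO wells and 100% = 5 µM fulvestrant positive control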); conditions: stronger effect = higher value, normalized: vehicle 0, fulvestrant 100
# [16] = target: Beta-2 adrenergic receptor (Homo sapiens) (UniProt P07550); assay: agonist-induced loss of surface beta2AR – cell-based, FAP fluorogen, flow cytometry, validation set, pilot screen (AID 504459;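 active = percent response above 42, roughly 3 SD of non-fluorescent test compounds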;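 note: agonist-driven loss of surface beta2AR via internalization measured by FAP dye flow cytometry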); conditions: Am2.2-beta2AR cells, at 10 µM, stronger effect = higher value
# Beta-2 adrenergic receptor (Homo sapiens), sequence (P07550 whole entry, looked up): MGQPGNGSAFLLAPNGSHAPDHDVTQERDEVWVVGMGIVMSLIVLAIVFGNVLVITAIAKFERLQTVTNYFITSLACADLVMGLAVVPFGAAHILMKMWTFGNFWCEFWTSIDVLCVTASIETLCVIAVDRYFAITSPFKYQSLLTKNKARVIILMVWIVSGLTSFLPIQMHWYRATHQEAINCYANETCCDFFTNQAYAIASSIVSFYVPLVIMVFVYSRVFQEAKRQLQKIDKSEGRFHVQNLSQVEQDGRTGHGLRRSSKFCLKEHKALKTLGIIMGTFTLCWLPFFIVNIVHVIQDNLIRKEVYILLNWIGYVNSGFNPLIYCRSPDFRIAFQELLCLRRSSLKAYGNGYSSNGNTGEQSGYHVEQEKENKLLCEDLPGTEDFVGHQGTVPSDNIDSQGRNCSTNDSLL
# AP-2 complex subunit beta (Homo sapiens), sequence (P63010 whole entry, looked up, the tested form may be a part, one chain of several): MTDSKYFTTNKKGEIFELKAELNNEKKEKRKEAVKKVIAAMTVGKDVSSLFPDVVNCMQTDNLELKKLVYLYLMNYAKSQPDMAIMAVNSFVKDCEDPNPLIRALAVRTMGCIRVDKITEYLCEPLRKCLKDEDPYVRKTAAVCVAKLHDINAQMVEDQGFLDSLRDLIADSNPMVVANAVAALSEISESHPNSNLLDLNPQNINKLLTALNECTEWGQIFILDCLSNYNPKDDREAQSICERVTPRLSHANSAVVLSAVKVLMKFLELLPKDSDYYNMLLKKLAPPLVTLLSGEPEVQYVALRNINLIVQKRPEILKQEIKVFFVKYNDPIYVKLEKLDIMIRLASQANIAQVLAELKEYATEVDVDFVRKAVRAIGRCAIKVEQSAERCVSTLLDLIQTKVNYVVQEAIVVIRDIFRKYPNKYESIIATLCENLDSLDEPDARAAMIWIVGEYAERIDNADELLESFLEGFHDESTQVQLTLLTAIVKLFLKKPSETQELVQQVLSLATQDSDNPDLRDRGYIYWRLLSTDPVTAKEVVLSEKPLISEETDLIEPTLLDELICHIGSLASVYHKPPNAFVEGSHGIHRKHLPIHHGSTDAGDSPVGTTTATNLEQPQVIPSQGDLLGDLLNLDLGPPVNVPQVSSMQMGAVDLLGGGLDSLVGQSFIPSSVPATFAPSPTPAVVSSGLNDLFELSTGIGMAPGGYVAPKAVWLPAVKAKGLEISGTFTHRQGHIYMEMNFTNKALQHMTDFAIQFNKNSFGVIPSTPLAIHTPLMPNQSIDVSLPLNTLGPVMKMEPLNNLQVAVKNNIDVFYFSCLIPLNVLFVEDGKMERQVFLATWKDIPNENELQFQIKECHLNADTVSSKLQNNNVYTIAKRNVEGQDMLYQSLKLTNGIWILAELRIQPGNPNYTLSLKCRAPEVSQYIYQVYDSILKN
# Integrin beta-1 (Homo sapiens) + Integrin alpha-4 (Homo sapiens), sequence (P05556 whole entry, looked up): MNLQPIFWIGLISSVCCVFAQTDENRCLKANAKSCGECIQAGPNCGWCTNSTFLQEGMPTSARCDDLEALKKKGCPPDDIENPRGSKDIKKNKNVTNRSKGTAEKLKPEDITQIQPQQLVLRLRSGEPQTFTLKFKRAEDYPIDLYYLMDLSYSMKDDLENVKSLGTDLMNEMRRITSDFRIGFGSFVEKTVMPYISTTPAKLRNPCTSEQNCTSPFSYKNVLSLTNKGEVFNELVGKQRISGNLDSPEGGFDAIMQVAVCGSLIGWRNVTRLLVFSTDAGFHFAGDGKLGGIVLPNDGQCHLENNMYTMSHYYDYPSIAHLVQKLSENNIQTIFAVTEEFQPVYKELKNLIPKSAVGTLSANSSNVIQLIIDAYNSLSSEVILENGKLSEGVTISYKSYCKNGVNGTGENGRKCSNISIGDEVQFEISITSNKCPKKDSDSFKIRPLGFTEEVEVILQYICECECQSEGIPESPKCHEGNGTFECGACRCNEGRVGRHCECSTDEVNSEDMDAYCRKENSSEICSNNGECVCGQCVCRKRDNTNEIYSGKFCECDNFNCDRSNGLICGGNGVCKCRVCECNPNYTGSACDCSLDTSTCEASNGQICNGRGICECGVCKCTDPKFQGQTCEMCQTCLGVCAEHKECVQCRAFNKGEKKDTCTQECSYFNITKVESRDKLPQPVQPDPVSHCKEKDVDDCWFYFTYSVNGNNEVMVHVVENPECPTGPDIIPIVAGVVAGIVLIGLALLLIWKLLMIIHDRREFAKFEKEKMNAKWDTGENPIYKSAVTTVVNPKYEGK
# Integrin beta-1 (Homo sapiens) + Integrin alpha-4 (Homo sapiens), sequence (P13612 whole entry, looked up): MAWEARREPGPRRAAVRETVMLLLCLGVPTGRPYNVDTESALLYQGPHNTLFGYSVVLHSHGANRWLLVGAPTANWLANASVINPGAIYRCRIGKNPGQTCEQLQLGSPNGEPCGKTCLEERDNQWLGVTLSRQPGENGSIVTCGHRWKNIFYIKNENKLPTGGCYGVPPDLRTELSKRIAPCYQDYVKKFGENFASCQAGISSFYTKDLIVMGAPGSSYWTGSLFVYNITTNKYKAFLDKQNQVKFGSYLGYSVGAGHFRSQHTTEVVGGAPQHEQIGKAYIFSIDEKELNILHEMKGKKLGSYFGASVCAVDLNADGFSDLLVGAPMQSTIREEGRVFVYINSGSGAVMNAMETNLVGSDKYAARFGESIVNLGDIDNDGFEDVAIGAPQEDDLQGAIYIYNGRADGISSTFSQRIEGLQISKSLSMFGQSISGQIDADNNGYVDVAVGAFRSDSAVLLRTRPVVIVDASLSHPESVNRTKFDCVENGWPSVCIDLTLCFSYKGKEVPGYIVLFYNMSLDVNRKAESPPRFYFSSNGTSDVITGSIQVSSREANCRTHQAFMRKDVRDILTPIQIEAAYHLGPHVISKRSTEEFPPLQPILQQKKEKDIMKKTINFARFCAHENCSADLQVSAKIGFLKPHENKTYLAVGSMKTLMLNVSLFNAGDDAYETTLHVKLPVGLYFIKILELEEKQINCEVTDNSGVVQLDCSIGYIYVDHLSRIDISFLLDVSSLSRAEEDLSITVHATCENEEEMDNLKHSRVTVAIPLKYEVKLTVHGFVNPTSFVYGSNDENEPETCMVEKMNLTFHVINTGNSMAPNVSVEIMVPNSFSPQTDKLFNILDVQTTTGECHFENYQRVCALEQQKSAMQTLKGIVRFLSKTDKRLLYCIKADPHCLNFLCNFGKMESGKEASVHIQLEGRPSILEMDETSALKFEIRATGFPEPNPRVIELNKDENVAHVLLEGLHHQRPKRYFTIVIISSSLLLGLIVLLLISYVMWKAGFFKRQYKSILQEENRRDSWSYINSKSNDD
# ATP-binding cassette sub-family B member 6 (Homo sapiens), sequence (Q9NP58 whole entry, looked up): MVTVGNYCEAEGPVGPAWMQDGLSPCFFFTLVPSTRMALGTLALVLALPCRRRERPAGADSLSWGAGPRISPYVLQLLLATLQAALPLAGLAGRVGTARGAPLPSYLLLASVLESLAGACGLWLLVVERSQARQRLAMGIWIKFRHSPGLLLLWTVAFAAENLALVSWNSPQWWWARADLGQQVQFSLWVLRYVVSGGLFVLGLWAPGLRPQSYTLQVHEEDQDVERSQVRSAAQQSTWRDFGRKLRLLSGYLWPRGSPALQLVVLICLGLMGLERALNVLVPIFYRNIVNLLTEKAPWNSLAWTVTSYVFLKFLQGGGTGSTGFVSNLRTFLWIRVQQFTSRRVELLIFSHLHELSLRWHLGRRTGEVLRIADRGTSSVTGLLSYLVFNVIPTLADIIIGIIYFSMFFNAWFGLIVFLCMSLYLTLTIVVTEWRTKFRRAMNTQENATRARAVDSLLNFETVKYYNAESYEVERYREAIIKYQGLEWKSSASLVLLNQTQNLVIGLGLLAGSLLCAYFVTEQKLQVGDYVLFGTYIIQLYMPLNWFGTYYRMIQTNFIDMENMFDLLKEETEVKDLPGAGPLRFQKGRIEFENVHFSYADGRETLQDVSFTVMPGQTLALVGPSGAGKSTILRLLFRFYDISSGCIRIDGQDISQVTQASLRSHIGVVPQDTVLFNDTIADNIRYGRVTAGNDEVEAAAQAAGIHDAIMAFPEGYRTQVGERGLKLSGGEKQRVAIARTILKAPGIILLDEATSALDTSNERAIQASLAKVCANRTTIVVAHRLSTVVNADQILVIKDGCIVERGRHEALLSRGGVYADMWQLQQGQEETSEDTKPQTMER
# Beta-adrenergic receptor kinase 1 (Homo sapiens), sequence (P25098 whole entry, looked up): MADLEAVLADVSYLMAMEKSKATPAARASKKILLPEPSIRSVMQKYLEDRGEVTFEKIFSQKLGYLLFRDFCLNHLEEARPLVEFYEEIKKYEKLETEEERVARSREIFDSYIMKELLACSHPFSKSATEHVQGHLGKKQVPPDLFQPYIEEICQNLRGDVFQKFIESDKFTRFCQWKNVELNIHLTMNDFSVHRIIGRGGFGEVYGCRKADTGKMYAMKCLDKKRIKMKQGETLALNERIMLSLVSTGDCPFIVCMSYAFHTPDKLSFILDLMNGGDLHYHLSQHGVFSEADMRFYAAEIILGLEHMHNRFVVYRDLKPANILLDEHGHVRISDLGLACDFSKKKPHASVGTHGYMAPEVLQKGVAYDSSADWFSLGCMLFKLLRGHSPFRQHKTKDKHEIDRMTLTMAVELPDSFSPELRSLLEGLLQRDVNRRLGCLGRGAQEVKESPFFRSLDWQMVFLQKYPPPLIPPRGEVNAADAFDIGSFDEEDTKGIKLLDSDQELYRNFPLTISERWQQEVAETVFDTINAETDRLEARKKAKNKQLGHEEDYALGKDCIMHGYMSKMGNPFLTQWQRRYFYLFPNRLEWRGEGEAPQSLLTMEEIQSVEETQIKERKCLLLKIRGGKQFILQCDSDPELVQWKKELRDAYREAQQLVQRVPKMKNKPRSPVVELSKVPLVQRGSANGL
Structure (SMILES),percent of DMSO control GFP [1],GFP response vs DMSO [2],percent response of DMSO control [3],GFP response vs DMSO [4],"GFP response, % of DMSO [5]",double positive events [6],vesicle binding response [6],inhibition [7],superoxide response (% of plate) [8],aptamer binding inhibition [9],inhibition [10],response [11],binding (% of control) [12],efflux inhibition (fraction of control) [13],inhibition [14],differentiation response [15],response [16]
CC(=O)c1c(N)nc2n(c1=O)CCCCC2,103% (inactive),102% (inactive),108% (inactive),93.3% (inactive),102% (inactive),55.2%,201% (inactive),14.7% (inactive),94.2% (inactive),4% (inactive),2.65% (inactive),0.91% (inactive),98.7% (inactive),-0.09 (inactive),10% (inactive),9.49% (inactive),–
Nc1nc2c(ncn2COC(CO)CO)c(=O)[nH]1,97.3% (inactive),106% (inactive),96.4% (inactive),125% (inactive),119% (inactive),60.3%,212% (inactive),-11.3% (inactive),106% (inactive),-6% (inactive),-16.5% (inactive),-2.35% (inactive),98% (inactive),–,5% (inactive),-10.9% (inactive),-20.9% (inactive)
COc1cc2c(cc1OC)-c1cc(OCc3ccccc3Cl)nc(=O)n1CC2,98.8% (inactive),98.9% (inactive),101% (inactive),99.4% (inactive),97.5% (inactive),57.7%,172% (inactive),9.09% (inactive),97.5% (inactive),4% (inactive),4.7% (inactive),-7% (inactive),99.8% (inactive),0.06 (inactive),4% (inactive),-18% (inactive),–
CC(C)C[C@H](NC(=O)NC(C)C)C(=O)O,103% (inactive),105% (inactive),95.5% (inactive),95.9% (inactive),99.8% (inactive),60.1%,136% (inactive),9.63% (inactive),111% (inactive),-1% (inactive),-6.27% (inactive),-3.73% (inactive),96.8% (inactive),-0.12 (inactive),0% (inactive),-10.4% (inactive),2.78% (inactive)
Nc1nc2ccc(OC(F)(F)F)cc2s1,100% (inactive),99.9% (inactive),99.3% (inactive),102% (inactive),95.1% (inactive),57.4%,21.6% (inactive),-0.31% (inactive),94.9% (inactive),4% (inactive),–,1.08% (inactive),97.2% (inactive),-0.41 (inactive),3% (inactive),2.69% (inactive),9.24% (inactive)
O=c1ccn([C@@H]2O[C@H](CO)[C@@H](O)[C@H]2O)c(=O)[nH]1,102% (inactive),102% (inactive),93.8% (inactive),98.3% (inactive),109% (inactive),63.9%,124% (inactive),11.7% (inactive),99.8% (inactive),3% (inactive),10.2% (inactive),1.83% (inactive),102% (inactive),–,1% (inactive),24.6% (inactive),-22.4% (inactive)
CC(C)NC(=O)c1ccc(C(C)C)cc1,98.4% (inactive),102% (inactive),108% (inactive),118% (inactive),101% (inactive),63.6%,255% (inactive),-11.3% (inactive),109% (inactive),-2% (inactive),-5.8% (inactive),-1.44% (inactive),102% (inactive),–,13% (inactive),2.4% (inactive),0.9% (inactive)
CC(=O)OCC(=O)[C@H]1CC[C@H]2[C@@H]3CC=C4C[C@@H](O)CC[C@]4(C)[C@H]3CC[C@]12C,106% (inactive),95.9% (inactive),114% (inactive),115% (inactive),89.4% (inactive),59.7%,174% (inactive),4.42% (inactive),99% (inactive),0% (inactive),-2.87% (inactive),0.3% (inactive),101% (inactive),0.29 (inactive),6% (inactive),-27.6% (inactive),–
COc1ccc(CN(CCN(C)C)c2ccccn2)cc1,102% (inactive),107% (inactive),108% (inactive),103% (inactive),107% (inactive),60.3%,60% (inactive),2.66% (inactive),109% (inactive),0% (inactive),-5.39% (inactive),0.3% (inactive),99.3% (inactive),–,4% (inactive),2.2% (inactive),-10.3% (inactive)
O=C(Nc1cccc(Cl)c1)N1CCN2C(=O)c3ccccc3C12c1ccccc1 (stereo unspecified),100% (inactive),98.9% (inactive),96.9% (inactive),92.3% (inactive),96.3% (inactive),58.4%,153% (inactive),0.69% (inactive),92.6% (inactive),3% (inactive),0.48% (inactive),2.99% (inactive),102% (inactive),0.29 (inactive),7% (inactive),-13.1% (inactive),–
